This passage reports activity change results from PubChem BioAssay AID1159554 (Broad Institute, 2015).

The structures appear in SMILES notation. Where “and” joins values, the source holds several entries; their conditions need not be identical. Equal values may be shown once. The campaign covered roughly 94,000 compounds. About 2,100 (2.2%) were called active. The entries come from a sample that favours actives as a whole. Unmarked numbers belong to inactive results. Cut-off read from the data, not from the text of the source: active = activity change below about -80%; inconclusive = no clear call, values can overlap the other calls; inactive = above that.

This test is described as follows: Dd2 malaria parasite growth inhibition – SYBR Green fluorescence, single dose replicates, primary screen (AID 1159554). To be noted: P. falciparum Dd2 growth, 72 h, at 10 µM, hits give low values.
Regarding `C[C@@H]1CN([C@@H](C)CO)C(=O)c2cccc(NS(=O)(=O)c3cccs3)c2O[C@H]1CN(C)Cc1ccncc1`, the activity change was 28.4%. Take `CCC(=O)N(C)C[C@H]1Oc2cc(/C=C/c3ccccc3)ccc2S(=O)(=O)N([C@H](C)CO)C[C@@H]1C`: the activity change is -32.1%. With `CCCNC(=O)C[C@H]1CC[C@@H]2[C@H](COc3ccc(NC(=O)c4ccc(OC)cc4)cc3C(=O)N2C)O1`, the activity change is -22.5%. As for `Cc1ccc(S(=O)(=O)Nc2ccc3c(c2)CC(=O)N([C@@H](C)CO)C[C@H](C)[C@H](CN(C)Cc2ccccc2)O3)cc1`, the figure is -4.27%. To `O=C(NC1CCC1)[C@@H]1[C@@H](CO)[C@@H]2Cn3c(ccc(/C=C/c4ccccc4)c3=O)[C@@H]2N1Cc1ccncc1` belongs -2.62%. As for `CC(C)NC(=O)Nc1ccc2c(c1)C(=O)N([C@H](C)CO)C[C@H](C)[C@@H](CN(C)CC1CCCCC1)OCCCC[C@@H](C)O2`, the figure is -13.3%; as for `C[C@@H]1CN([C@@H](C)CO)C(=O)c2cccc(NC(=O)c3ccc(-c4nccs4)cc3)c2O[C@H]1CN(C)Cc1ccc(Cl)c(Cl)c1`, -90.3% (active). Take `COc1cccc(CN2CC3(CN(Cc4ccccn4)C3)c3c([nH]c4cc(OC)ccc34)[C@@H]2CO)c1`: the activity change is -87.9% (active). As for `COc1ccc2c3c([nH]c2c1)[C@@H](CO)N(Cc1ccccc1F)CC31CN(C(=O)C2CC2)C1`, the figure is -48%; as for `COc1ccc2c3c(n(C)c2c1)[C@H](CO)N(Cc1ccccc1Cl)CC31CN(C(=O)CN(C)C)C1`, -83.6% (active); as for `CCCN(C)C[C@H]1OCCCC[C@@H](C)Oc2ccc(NC(=O)Nc3ccc(F)cc3)cc2C(=O)N([C@@H](C)CO)C[C@H]1C`, -91.5% (active).

With `O=C(c1cccc(F)c1)N1C[C@H]2[C@@H](c3ccccc31)[C@@H](CO)N2C(=O)Cc1ccccc1`, the activity change is 0.269%. To `CC(C)NC(=O)N1[C@@H]2CN(C(=O)Nc3ccc(F)cc3)c3ccccc3[C@@H]2[C@@H]1CO` belongs 18.6%; to `C[C@@H]1CN([C@@H](C)CO)C(=O)c2cccc(NC(=O)Nc3ccccc3)c2O[C@H]1CN(C)Cc1ccccc1`, -14.5%; to `C[C@H](CO)N1C[C@H](C)[C@H](CN(C)CC2CCCCC2)Oc2ccc(NC(=O)CCCCCC(=O)Nc3ccccc3N)cc2CC1=O`, -32.3%. To `C[C@@H]1CCCCO[C@H](CN(C)C(=O)Nc2ccccc2)[C@H](C)CN([C@H](C)CO)C(=O)c2cc(NC(=O)Nc3ccccc3)ccc2O1` belongs -88.7% (active); to `COc1cccc(S(=O)(=O)N[C@H]2C=C[C@@H](CC(=O)NCc3ccccc3)O[C@@H]2CO)c1`, 18.4%. As for `C[C@H](CO)N1C[C@H](C)[C@@H](CN(C)CC2CCCCC2)Oc2ccc(NS(=O)(=O)c3cccs3)cc2CC1=O`, the figure is -7.92%. Take `CCS(=O)(=O)N1CC2(CN(C(=O)c3ccc(F)cc3)[C@H](CO)c3c2c2ccc(OC)cc2n3C)C1`: the activity change was -2.54%. For the molecule `N#Cc1cccc(-c2ccc(C3[C@H]4CNC[C@@H]3N4S(=O)(=O)c3ccc(-c4ccccc4)cc3)cc2)c1` (stereo not given in full), the activity change is 14.1% and -40.8%.

Regarding `C[C@@H]1CCCCO[C@H](CN(C)C(=O)NC2CCCCC2)[C@H](C)CN([C@@H](C)CO)C(=O)c2cc(NC(=O)Nc3ccc(F)cc3)ccc2O1`, the activity change is -11.4%.

Consider `CCCNC(=O)[C@@H]1[C@@H](CO)[C@@H]2Cn3c(ccc(-c4ccccc4F)c3=O)[C@H]1N2CC1CC1`, for which the activity change is 4.78%.

Take `C[C@H](CO)N1C[C@H](C)[C@H](CN(C)C(=O)C2CC2)Oc2ncc(C#Cc3ccccc3)cc2C1=O`: the activity change was -17.2%. As for `O=C(Nc1ccccc1F)N1C[C@H]2[C@@H](c3ccccc31)[C@@H](CO)N2C(=O)Cc1cccnc1`, the figure is 13.8%. Consider `CCCNC(=O)c1cc2c(c(-c3cccc(-c4ccc(F)cc4)c3)n1)[C@@H](CCO)N([S@](=O)C(C)(C)C)C2`, for which the activity change is -18.8%.

On to `C[C@@H]1CN([C@@H](C)CO)C(=O)c2cc(NS(=O)(=O)c3ccccc3)ccc2O[C@@H]1CN(C)Cc1ccc(C(=O)Nc2ccccc2N)cc1`, for which the activity change is -83.2% (active).

Turning to `C[C@H]1CN([C@@H](C)CO)C(=O)c2cccc(NC(=O)Nc3ccccc3)c2O[C@H]1CN(C)Cc1ccc(Oc2ccccc2)cc1`, the activity change was -12%. Turning to `Cc1ccccc1S(=O)(=O)N1[C@@H](C#N)[C@H](c2ccccc2)[C@@H]1CO`, the activity change was 20.4%. Consider `Cc1ccc(S(=O)(=O)Nc2ccc3c(c2)C(=O)N([C@H](C)CO)C[C@@H](C)[C@H](CN(C)Cc2ccccc2)OCCCC[C@H](C)O3)cc1`, for which the activity change is -43.7%. Turning to `CC(C)NC(=O)N(C)C[C@H]1OCc2ccccc2-c2c(n(C)c3ccccc23)C(=O)N([C@H](C)CO)C[C@@H]1C`, the activity change is 32.6%. As for `COc1ccc2c3c(n(C)c2c1)[C@@H](CO)N(C(=O)NC1CCCC1)CC31CCN(C(C)=O)CC1`, the figure is -2.48%; as for `CCCN(C)C[C@@H]1Oc2cc(-c3cccc(C#N)c3)ccc2S(=O)(=O)N([C@@H](C)CO)C[C@@H]1C`, -82.2% (active); as for `O=S(=O)(NC[C@H]1[C@@H](c2ccccc2)[C@@H](CO)N1CC1CC1)c1ccccc1`, 10.7%. As for `O=C(NC1CCCCC1)N1CC2(C1)[C@H](c1ccccc1)[C@@H](CO)N2S(=O)(=O)Cc1ccccc1`, the figure is -4.41%; as for `COc1ccc(S(=O)(=O)Nc2ccc3c(c2)CC(=O)N([C@@H](C)CO)C[C@H](C)[C@@H](CN(C)Cc2ccc(C(=O)O)cc2)O3)cc1`, 22.3%.
